The supplement of paper PMC8728848
Shown is part of a subset that was picked to be rich in the strongest signals.

Assays:
Experiment in all cases: glycan array binding signal (z-score within array); higher = stronger binding
Conditions in all cases: glycan notation: IUPAC condensed, linker removed
[1] = biological target: Fuc(a1-2)Gal(b1-3)GalNAc(a1-3)[Fuc(a1-2)]Gal(b1-4)GlcNAc
Procedure, shortened: (§1)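 From the Consortium for Functional Glycomics database, 3228 arrays were curated, keeping only those whose protein sequence was available. Binding is given as a within-array Z-score averaged across arrays sharing a protein sequence and across linkers. Negative Z-scores can be read as non-binding.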

[2] = biological target: Fuc(a1-2)Gal(b1-4)GlcNAc(b1-3)Gal(b1-4)GlcNAc(b1-2)Man(a1-3)[Fuc(a1-2)Gal(b1-4)GlcNAc(b1-3)Gal(b1-4)GlcNAc(b1-2)Man(a1-6)]Man(b1-4)GlcNAc(b1-4)GlcNAc
Procedure, shortened: as §1

[3] = biological target: Fuc(a1-2)[Gal(a1-3)]Gal(b1-4)[Fuc(a1-3)]GlcNAc(b1-3)GalNAc
Procedure, shortened: as §1

[4] = biological target: Fuc(a1-2)[GalNAc(a1-3)]Gal(b1-3)GalNAc(a1-3)[Fuc(a1-2)]Gal(b1-4)GlcNAc
Procedure, shortened: as §1

[5] = biological target: Fuc(a1-2)[GalNAc(a1-3)]Gal(b1-4)GlcNAc(b1-2)Man(a1-3)[Fuc(a1-2)[GalNAc(a1-3)]Gal(b1-4)GlcNAc(b1-2)Man(a1-6)]Man(b1-4)GlcNAc(b1-4)GlcNAc
Procedure, shortened: as §1

[6] = biological target: Fuc(a1-2)[GalNAc(a1-3)]Gal(b1-4)[Fuc(a1-3)]GlcNAc(b1-3)GalNAc
Procedure, shortened: as §1

[7] = biological target: Fuc(a1-3)[Gal(b1-4)]Glc6S
Procedure, shortened: as §1

[8] = biological target: Fuc(a1-3)[Gal(b1-4)]GlcNAc
Procedure, shortened: as §1

[9] = biological target: Gal(a1-3)Gal(b1-3)[Fuc(a1-4)]GlcNAc(b1-2)Man(a1-3)[Gal(a1-3)Gal(b1-3)[Fuc(a1-4)]GlcNAc(b1-2)Man(a1-6)]Man(b1-4)GlcNAc(b1-4)GlcNAc
Procedure, shortened: as §1

[10] = biological target: Gal(a1-3)Gal(b1-4)[Fuc(a1-3)]GlcNAc(b1-2)Man(a1-3)[Gal(a1-3)Gal(b1-4)[Fuc(a1-3)]GlcNAc(b1-2)Man(a1-6)]Man(b1-4)GlcNAc(b1-4)GlcNAc
Procedure, shortened: as §1

[11] = biological target: Gal(b1-3)GalNAc(b1-3)Gal(a1-4)Gal(b1-4)Glc
Procedure, shortened: as §1

[12] = biological target: Gal(b1-3)GalNAc(b1-4)[Neu5Ac(a2-3)]Gal(b1-4)Glc
Procedure, shortened: as §1

[13] = biological target: Gal(b1-3)GlcNAc(b1-2)Man(a1-3)[Gal(b1-3)GlcNAc(b1-2)Man(a1-6)]Man(b1-4)GlcNAc(b1-4)GlcNAc
Procedure, shortened: as §1

[14] = biological target: Gal(b1-3)GlcNAc(b1-3)Gal(b1-4)GlcNAc(b1-6)[Gal(b1-3)GlcNAc(b1-3)]Gal(b1-4)Glc
Procedure, shortened: as §1

[15] = biological target: Gal(b1-3)GlcNAc6S
Procedure, shortened: as §1

[16] = biological target: Gal(b1-3)[Fuc(a1-4)]GlcNAc(b1-6)GalNAc
Procedure, shortened: as §1

[17] = biological target: Gal(b1-3)[GlcNAc(b1-6)]GalNAc
Procedure, shortened: as §1

[18] = biological target: Gal(b1-3)[Neu5Ac(a2-6)]GlcNAc(b1-4)Gal(b1-4)Glc
Procedure, shortened: as §1

[19] = biological target: Gal(b1-4)GlcNAc(b1-2)Man(a1-3)[Man(a1-6)]Man(b1-4)GlcNAc(b1-4)GlcNAc
Procedure, shortened: as §1

[20] = biological target: Gal(b1-4)GlcNAc(b1-2)[Gal(b1-4)GlcNAc(b1-6)]Man(a1-6)[Gal(b1-4)GlcNAc(b1-2)Man(a1-3)]Man(b1-4)GlcNAc(b1-4)[Fuc(a1-6)]GlcNAc
Procedure, shortened: as §1

[21] = biological target: Gal(b1-4)GlcNAc(b1-3)Gal(b1-3)GalNAc
Procedure, shortened: as §1

[22] = biological target: Gal(b1-4)GlcNAc(b1-3)Gal(b1-4)GlcNAc(b1-3)Gal(b1-4)GlcNAc(b1-2)Man(a1-3)[Gal(b1-4)GlcNAc(b1-3)Gal(b1-4)GlcNAc(b1-3)Gal(b1-4)GlcNAc(b1-2)Man(a1-6)]Man(b1-4)GlcNAc(b1-4)GlcNAc
Procedure, shortened: as §1

[23] = biological target: Gal(b1-4)GlcNAc(b1-3)Gal(b1-4)GlcNAc(b1-3)Gal(b1-4)GlcNAc(b1-3)Gal(b1-4)GlcNAc(b1-2)Man(a1-3)[Gal(b1-4)GlcNAc(b1-3)Gal(b1-4)GlcNAc(b1-3)Gal(b1-4)GlcNAc(b1-3)Gal(b1-4)GlcNAc(b1-2)Man(a1-6)]Man(b1-4)GlcNAc(b1-4)[Fuc(a1-6)]GlcNAc
Procedure, shortened: as §1

[24] = biological target: Gal(b1-4)GlcNAc(b1-3)Gal(b1-4)GlcNAc(b1-3)Gal(b1-4)GlcNAc(b1-3)Gal(b1-4)GlcNAc(b1-3)Gal(b1-4)GlcNAc(b1-2)[Gal(b1-4)GlcNAc(b1-3)Gal(b1-4)GlcNAc(b1-3)Gal(b1-4)GlcNAc(b1-3)Gal(b1-4)GlcNAc(b1-3)Gal(b1-4)GlcNAc(b1-6)]Man(a1-6)[Gal(b1-4)GlcNAc(b1-3)Gal(b1-4)GlcNAc(b1-3)Gal(b1-4)GlcNAc(b1-3)Gal(b1-4)GlcNAc(b1-3)Gal(b1-4)GlcNAc(b1-2)Man(a1-3)]Man(b1-4)GlcNAc(b1-4)[Fuc(a1-6)]GlcNAc
Procedure, shortened: as §1

[25] = biological target: Gal(b1-4)GlcNAc6P
Procedure, shortened: as §1

[26] = biological target: Gal(b1-6)Gal
Procedure, shortened: as §1

[27] = biological target: Gal3S(b1-3)GalNAc
Procedure, shortened: as §1

[28] = biological target: Gal3S(b1-3)GlcNAc
Procedure, shortened: as §1

[29] = biological target: Gal6S(b1-4)GlcNAc
Procedure, shortened: as §1

[30] = biological target: GalNAc(a1-3)GalNAc(b1-3)Gal(a1-4)Gal(b1-4)Glc
Procedure, shortened: as §1

B1: SBD-G4S3-SBD (protein)
chain: MASIPSSASVQLDSYNYDGSTFSGKIYVKNIAYSKKVTVVYADGSDNWNNNGNIIAASFSGPISGSNYEYWTFSASVKGIKEFYIKYEVSGKTYYDNNNSANYQVSTGGGGSGGGGSGGGGSEFASIPSSASVQLDSYNYDGSTFSGKIYVKNIAYSKKVTVVYADGSDNWNNNGNIIAASFSGPISGSNYEYWTFSASVKGIKEFYIKYEVSGKTYYDNNNSANYQVST
glycan array binding signal (z-score) [1]: -0.396 | glycan array binding signal (z-score) [2]: -0.362 | glycan array binding signal (z-score) [3]: 0.033 | glycan array binding signal (z-score) [4]: 1.17 | glycan array binding signal (z-score) [5]: 6.16 | glycan array binding signal (z-score) [6]: 4.46 | glycan array binding signal (z-score) [7]: 2 | glycan array binding signal (z-score) [8]: -0.355 | glycan array binding signal (z-score) [9]: 7.53 | glycan array binding signal (z-score) [10]: 0.036 | glycan array binding signal (z-score) [11]: -0.324 | glycan array binding signal (z-score) [12]: -0.263 | glycan array binding signal (z-score) [13]: 4.15 | glycan array binding signal (z-score) [14]: -0.42 | glycan array binding signal (z-score) [15]: -0.404 | glycan array binding signal (z-score) [16]: 4.38 | glycan array binding signal (z-score) [17]: -0.371 | glycan array binding signal (z-score) [18]: -0.092 | glycan array binding signal (z-score) [19]: -0.387 | glycan array binding signal (z-score) [20]: 4.53 | glycan array binding signal (z-score) [21]: -0.052 | glycan array binding signal (z-score) [22]: 1.38 | glycan array binding signal (z-score) [23]: 7.46 | glycan array binding signal (z-score) [24]: 8.43 | glycan array binding signal (z-score) [25]: -0.348 | glycan array binding signal (z-score) [26]: -0.136 | glycan array binding signal (z-score) [27]: -0.369 | glycan array binding signal (z-score) [28]: -0.406 | glycan array binding signal (z-score) [29]: 4.01 | glycan array binding signal (z-score) [30]: -0.403
